Experimental data: PubChem BioAssay AID1851 (National Center for Advancing Translational Sciences (NCATS), 2009)
The whole screen tested about 16,000 compounds, of which about 4,000 (25%) were called active. Roughly 26% stayed inconclusive and do not appear here. The call rests on the fitted dose curve; in most records, active means well fitted curve in the direction sought with a large enough effect; inconclusive means small, poorly fitted or top-dose-only effect, or effect the other way; inactive means no such curve, though single readings can be large or run the other way. Only a sample is shown.

target: Cytochrome P450 2C9 (Homo sapiens) (UniProt P11712); experiment: Cytochrome panel assay with activity outcomes; conditions: recombinant CYP, pro-luciferin dealkylation, luminescence, p450-cyp2c9; series mostly up to 57.1 µM
On the % scale 0 is the no-effect control and ±100 the full control effect.

Chain of Cytochrome P450 2C9 (Homo sapiens) (P11712 whole entry, looked up): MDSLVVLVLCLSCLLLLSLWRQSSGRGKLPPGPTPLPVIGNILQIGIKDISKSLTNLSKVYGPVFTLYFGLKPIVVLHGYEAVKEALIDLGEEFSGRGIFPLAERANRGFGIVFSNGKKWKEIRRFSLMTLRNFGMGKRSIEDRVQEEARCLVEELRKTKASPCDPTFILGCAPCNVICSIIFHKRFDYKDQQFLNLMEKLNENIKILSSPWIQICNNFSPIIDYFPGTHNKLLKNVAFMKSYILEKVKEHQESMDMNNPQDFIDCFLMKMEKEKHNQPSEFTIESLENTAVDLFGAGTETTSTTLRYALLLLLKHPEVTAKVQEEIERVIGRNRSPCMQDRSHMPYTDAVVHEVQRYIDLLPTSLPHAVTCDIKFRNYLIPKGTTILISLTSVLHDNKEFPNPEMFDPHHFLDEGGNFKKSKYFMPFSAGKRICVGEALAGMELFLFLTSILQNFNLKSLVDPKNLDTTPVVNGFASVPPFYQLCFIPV

Structure (SMILES) | activity, negative = inhibition | AC50
CCNc1ncc2nc(-c3cccc(C#N)c3)c(=O)n(C)c2n1 |  | inactive
CN1CCc2nc(N)nc(-c3nc(N)nc4c3CN(C)CC4)c2C1 | 5.01% [at 11.4 µM] (inactive) | 
NCCc1nc(-c2nc(C(=O)O)cs2)cs1 | -10.5% [at 11.4 µM] (inactive) | 
CCc1cccc2c3c([nH]c12)[C@@](CC)(CC(=O)O)OCC3 |  | inactive
CCOC(=O)C1=C[C@@]2(CC)CCCN3CCc4c(n1c1ccccc41)[C@H]32 |  | inactive
CC1(C)N=C(N)N=C(N)N1c1cccc(OCc2cccc([N+](=O)[O-])c2)c1 | -1.87% [at 11.4 µM] (inactive) | 
COc1ccc([C@@H]2CC(=O)c3c(O)cc(O[C@H]4O[C@@H](CO[C@H]5O[C@@H](C)[C@@H](O)[C@@H](O)[C@@H]5O)[C@@H](O)[C@@H](O)[C@@H]4O)cc3O2)cc1O |  | inactive
COc1ccccc1CC(=N)N1C[C@@H]2C(=O)CCC(c3ccccc3)(c3ccccc3)[C@@H]2C1 |  | inactive
CCOc1ccc(-n2c(C)nc3cc(C(=O)NCc4ccco4)ccc32)cc1 |  | 17.8 µM (active)
CCN(CC)C(=O)CSc1nnc(C2CCCCC2)o1 |  | inactive
CO[C@]1(NC(=O)Cc2cccs2)C(=O)N2C(C(=O)O)=C(COC(N)=O)CS[C@H]21 | 1.75% [at 25.6 µM] (inactive) | 
CCOC(=O)C(NC(C)=O)C(=O)O (configuration not stated) |  | inactive
COc1ccccc1CCn1c(=O)c(-c2cccc(F)c2)nc2cncnc21 |  | 2.51 µM (active)
C#C[C@@]1(O)CC[C@@H]2[C@@H]3CCC4=CC(=O)CC[C@@H]4[C@H]3CC[C@]21CC | -23.8% [at 25.6 µM] (inactive) | 
N#Cc1nc(-c2ccc(OCc3ccccc3)cc2)oc1NCCN1CCOCC1 |  | 7.94 µM (active)
CN(C)c1nc(-c2ccoc2)nc2ccccc12 | 21.3% [at 2.29 µM] (inactive) | 
COc1cc2c(cc1C(F)(F)F)N(C(=O)Nc1cc(F)cc(-c3cccnc3)c1)CC2 |  | 0.794 µM (active)
C[C@@H](CN1c2ccccc2Sc2ccccc21)N(C)C |  | inactive
CCN(CC)CCOC(=O)[C@@H](Cc1cccc2ccccc12)C[C@@H]1CCCO1 | 19.7% [at 25.6 µM] (inactive) | 
COc1ccc(CCNC(=O)c2ccc3c(=O)n(Cc4ccco4)c(=S)[nH]c3c2)cc1OC |  | 4.47 µM (active)
OC[C@@H](O)[C@@H](O)[C@@H](O)[C@@H](O)c1nc2ccc(Cl)cc2[nH]1 | -5.01% [at 11.4 µM] (inactive) | 
CCOc1ccccc1Nc1ccc(N)cc1S(=O)(=O)O | -6.23% [at 11.4 µM] (inactive) | 
COCCNc1ccnc(-c2c(C)noc2C)n1 | 17.7% [at 2.29 µM] (inactive) | 
C[C@@H](N1CCOCC1)[C@@](O)(c1ccccc1)c1ccccn1 | 16.5% [at 11.4 µM] (inactive) | 

Structure (SMILES) | activity, negative = inhibition | AC50
N[C@H](C(=O)O)c1ccc(O)c(C(=O)O)c1 |  | inactive
CC(C)CN1CCC2(CC1)CCN(C(=O)c1cccc(F)c1)CC2 |  | inactive
COC(=O)c1c(-c2cc(OC)c(OC)c(OC)c2)c2ccc(OCc3ccccn3)cc2c(=O)n1-c1ccc(N)cc1 |  | 3.98 µM (active)
CCN1CCC[C@H]1CNC(=O)c1c(OC)ccc(Br)c1OC |  | inactive
Cc1nc2ccccc2n1CC(=O)N/N=C\c1ccccn1 |  | inactive
CCOC(=O)c1c(C)[nH]c2ccc3c(c12)CN1CCc2cc(OC)ccc2[C@@H]1O3 |  | inactive
CN(Cc1ccccc1)Cn1ccnc1 |  | 2.51 µM (active)
COc1ccc(C(=O)NC(=S)NC(C)(C)C)cc1Br |  | 10 µM (active)
C(/C=C/c1ccco1)=N/N1CCN(c2ccccc2)CC1 |  | inactive
CN(C)c1ncnc2ccc(-c3ccccc3C(F)(F)F)cc12 | -18.7% [at 2.29 µM] (inactive) | 
CCCn1c(N)[n+](CC(=O)c2ccco2)c2ccccc21 |  | inactive
CN(C)S(=O)(=O)Oc1ccc(Cl)cc1C(=O)Nc1cccc(C(F)(F)F)c1 |  | 7.94 µM (active)
C[n+]1cccc(CNC(=O)/C=N/O)c1 |  | inactive
Cc1ccc(N(Cc2ccc([N+](=O)[O-])cc2)C(=O)c2ccco2)cc1 |  | 3.16 µM (active)
COc1ccccc1/C=C/C=N/N1CCN(Cc2cccc3ccccc23)CC1 |  | inactive
COc1ccc(-c2ccc(N)[n+](CCCC(=O)O)n2)cc1 |  | inactive
C[C@@H]1CCC[C@H](C)N1NC(=O)c1ccc(Cl)c(S(N)(=O)=O)c1 |  | inactive
COc1ccccc1-c1nc(NCc2ccccc2)c2ccccc2n1 | 16.9% [at 2.29 µM] (inactive) | 
O=C(O)c1ccc2c(c1)C(=O)N(C(Cc1ccc(O)cc1)C(=O)O)C2=O (configuration not stated) |  | inactive
O=C(NCc1ccccc1)c1ccc(S(=O)(=O)N2CCCc3ccccc32)cc1 |  | 3.16 µM (active)
COc1cccc2[nH]c3c(N4CC(C)CC(C)C4)ncnc3c12 (configuration not stated) |  | 10 µM (active)
CC(=O)Nc1ccc(N2CCCCC2)cc1 |  | inactive
CCCNC(=O)OC[C@@H]1O[C@H](CCON=C(C)C)C=C[C@@H]1Oc1ccc(OC)cc1 | 2.96% [at 11.4 µM] (inactive) | 
